# The panel holds about 83,000 compounds, 20% with a hit somewhere; the sample as a whole holds those more often.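 Cells were grown in 96-well plates and exposed to the test compound at a single concentration for 48 hours; results are reported as percent growth, with values below 10 considered active.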 Unmarked numbers belong to inactive results. Calls of active or inactive are those of the source.
# System: T-47D breast
# Assay: NCI-60 one-dose screen, 48 h (100 = growth as untreated, 0 = no growth, -100 = all killed)
# Conditions: 10 µM unless noted
row,SMILES,growth
1,C/C(Cc1ccc(Cl)cc1)=C(/c1ccc(Cl)cc1)c1ccc(OCCN(C)C)cc1,47.9%
2,Cc1ccc(NC(=O)C(Cl)Cl)cc1,96.6%
3,Cc1cnc(Nc2ccc(N3CCN(C)CC3)cc2)nc1Nc1ccc(Cl)c(NS(=O)(=O)C(C)(C)C)c1,39.8%
4,CCn1c(Sc2nnc(NC(=O)CSC(=S)N3CCCCC3)s2)nc2c1c(=O)n(C)c(=O)n2C,86.9%
5,CNC(=O)c1cc(Oc2ccc3nc(Nc4cc(Cl)cc(Cl)c4)ccc3c2)ccn1,55.6%
6,C[C@@H]1CC[C@@H]2[C@@H]1[C@H](OC(=O)/C=C/c1ccccc1)[C@]1(C3CCCCC3)C[C@@H](NC(=O)CO)[C@@]2(C)O1,95%
7,O=C1CCC(N2C(=O)c3cccc(NCCCC4CCN(CCNC(=O)c5cc6c(o5)C(=O)c5ccccc5C6=O)CC4)c3C2=O)C(=O)N1 (configuration not stated),-5.59% (active)
8,CC(=[N-])N1CCC[C@@H](Nc2c3ccccc3nc3ccccc23)C1.[Cl][Pt].[NH-]CCC[NH-],14.8%
9,Cc1ccc2c(n1)C(=O)C(Oc1ccc(F)cc1)=CC2=O,40%
10,O=S(=O)(NCCNc1cc(-c2c(-c3cccc(O)c3)nc3sccn23)ccn1)c1ccc(Cl)cc1,26%
11,CN(C)CCOC(=O)Nc1ccc(Cl)cc1,101%
12,CCCCCCCCN(CCCCCCCC)C(=N)c1ccnc2ccccc12,-62.9% (active)
13,COc1cc(-c2ncn(/C=C\c3nnco3)n2)cc(C(F)(F)F)c1,28.9%

# System: BT-549 breast
# Assay: as above
# Conditions: 10 µM unless noted
row,SMILES,growth
1,O=C(CC12CC3CC(CC(C3)C1)C2)NCCOCCOCCNC(=O)c1cc2c(o1)C(=O)c1ccccc1C2=O,-93.7% (active)
2,CCN(CC)CCCNC(=O)c1ccc(N)cc1,102%
3,CCCCCCCCc1cc[n+](CC(=O)c2ccc(Br)cc2)cc1,77.8%
4,CC/C=C/[C@@H]1C=C[C@@H]2CCC[C@H]2[C@@H]1CC[C@H](O)[C@H](C)N,85.9%
5,N#Cc1c(NC(=O)c2ccc(Br)cc2)sc2c1CCCC2,52.2%
6,O=[N+]([O-])c1ccc2[nH]cc(-c3c4ccsc4cc4[nH]c5ccc([N+](=O)[O-])cc5c34)c2c1,24.7%
7,Cc1nc(Nc2ccc(N)cc2)c2ccccc2n1,104%
8,CCCCN(Cc1ccc(C(=O)NO)cc1)C(=O)Nc1ccc(OCCCCCCCCCn2cc(CCCCC(=O)N[C@H](C(=O)N3C[C@H](O)C[C@H]3C(=O)NCc3ccc(-c4scnc4C)cc3)C(C)(C)C)nn2)cc1,42.2%
9,COc1ccc(OC)c(/C=C2\COc3ccc(O)cc3C2=O)c1,93.5%
10,CCOC(=O)C1=C(C)NC(SCc2nnc(-c3ccc(Cl)cc3)o2)=NC1c1ccc(Cl)cc1Cl (configuration not stated),89.7%
11,O[C@H]1CO[C@H]2[C@@H]1OC[C@@H]2Oc1ccc(Nc2ccnc(Nc3ccc(O[C@H]4CO[C@H]5[C@@H]4OC[C@@H]5O)c(Cl)c3)n2)cc1Cl,22.1%
12,COc1ccc(-n2nnc(C(=O)NCCc3c[nH]c4ccc(F)cc34)c2C)cc1,103%
13,CC(=O)Nc1ccc2c(c1)Cc1c(F)cccc1-2,109%
14,O=C1c2cccc3c(-c4ccc(-c5nc6c7ccccc7c7ccccc7c6[nH]5)cc4)ccc(c23)C(=O)N1CCN1CCNCC1,95.4%
15,C=C(C=O)C1CCC2(C(=O)O)CCC3(C)C(CCC4C5(C)CCC(O)C(C)(C)C5CCC43C)C12 (configuration not stated),17.4%
16,NC(=O)CC1(O)C=C(Br)C(=O)C(Br)=C1,28.8%
17,Cc1ccc(-n2nnc(C3=NCCc4c3[nH]c3ccc(Cl)cc43)c2C)cc1,85.3%
18,CCN(CC)CC(O)CNc1c2ccc(Cl)cc2nc2ccc(OC)cc12 (configuration not stated),42.9%
19,C=C1C(=O)O[C@H]2[C@H]1CC/C(C(=O)NCCCCCCCCNC(=O)/C1=C/CC[C@@]3(C)O[C@H]3[C@H]3OC(=O)C(=C)[C@@H]3CC1)=C\CC[C@@]1(C)O[C@@H]21,51%
20,NS(=O)(=O)c1cn(-c2ncnc3nc[nH]c23)ccc1=O,109%

row,SMILES,growth
1,O[C@H]1CO[C@H]2[C@@H]1OC[C@@H]2Oc1ccc(Nc2nc(Nc3ccc(F)c(Cl)c3)ncc2F)cc1Cl,105%
2,N#Cc1c(NC(=O)c2cccc(C(F)(F)F)c2)sc2c1CCC(=O)C2,-77.1% (active)
3,Cc1cc(-c2ccccc2)cc(SC#N)[n+]1[O-],52.2%
4,CSc1nc(N)c(CNC(C)c2ccccc2)c(=O)n1C (configuration not stated),96.1%
5,Nc1c(-c2nc3ccc(Br)cc3c(=O)[nH]2)nnn1-c1ccccc1,63.1%
6,CN1CCN(c2ccc3nc(/N=C/c4ccc5sc(-c6ccc([N+](=O)[O-])cc6)nc5c4)sc3c2)CC1,92.4%
7,C/C(Cc1ccc(Cl)cc1)=C(/c1ccc(Cl)cc1)c1ccc(OCCN(C)C)cc1,103%
8,Cc1ccc(NC(=O)C(Cl)Cl)cc1,110%
9,Cc1cnc(Nc2ccc(N3CCN(C)CC3)cc2)nc1Nc1ccc(Cl)c(NS(=O)(=O)C(C)(C)C)c1,-5.14% (active)
10,CCn1c(Sc2nnc(NC(=O)CSC(=S)N3CCCCC3)s2)nc2c1c(=O)n(C)c(=O)n2C,79.7%
11,CNC(=O)c1cc(Oc2ccc3nc(Nc4cc(Cl)cc(Cl)c4)ccc3c2)ccn1,58.9%
12,C[C@@H]1CC[C@@H]2[C@@H]1[C@H](OC(=O)/C=C/c1ccccc1)[C@]1(C3CCCCC3)C[C@@H](NC(=O)CO)[C@@]2(C)O1,98.6%
13,O=C1CCC(N2C(=O)c3cccc(NCCCC4CCN(CCNC(=O)c5cc6c(o5)C(=O)c5ccccc5C6=O)CC4)c3C2=O)C(=O)N1 (configuration not stated),-96.2% (active)
14,CC(=[N-])N1CCC[C@@H](Nc2c3ccccc3nc3ccccc23)C1.[Cl][Pt].[NH-]CCC[NH-],79%
15,Cc1ccc2c(n1)C(=O)C(Oc1ccc(F)cc1)=CC2=O,85.4%
16,O=S(=O)(NCCNc1cc(-c2c(-c3cccc(O)c3)nc3sccn23)ccn1)c1ccc(Cl)cc1,50.2%
17,CN(C)CCOC(=O)Nc1ccc(Cl)cc1,82%
18,CCCCCCCCN(CCCCCCCC)C(=N)c1ccnc2ccccc12,66.2%
19,COc1cc(-c2ncn(/C=C\c3nnco3)n2)cc(C(F)(F)F)c1,-13.8% (active)

# Source: PubChem BioAssay (NCI)
